Measurements from PubChem BioAssay.
The source made the active and inactive calls. Unless noted, how the calls were made is not given here.

Experiments:
[1] = HepG2 liver cancer cell viability effects, profiling panel, resazurin fluorescence, 24 h, PK04 Diversity Set (AID 1172); settings: higher = more signal
[2] = basal S. cerevisiae growth modulation, no modifier, primary screen, OD600, strain BY4716, 24 h, basal condition (AID 1173); settings: OD600, 24 h, higher = more signal, called active from +8 up or from −8 down
[3] = MM1S myeloma cell viability, profiling panel, resazurin fluorescence, basal, 24 h, PK04 Diversity Set (AID 1174); settings: higher = more signal, called active from +8 up or from −8 down;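 further: MM1S multiple myeloma cell line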
[4] = target: Dihydroorotate dehydrogenase (quinone), mitochondrial (Plasmodium falciparum (isolate 3D7)) (UniProt Q08210); assay: PfDHODH enzyme inhibitors, primary screen, biochemical, C-terminal His tag, absorbance 600 nm (AID 1175); settings: DCIP absorbance 600 nm, higher = more signal, called active from +8 up or from −8 down;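 further: recombinant parasite enzyme with a five histidine tag at its C terminus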
Chain of Dihydroorotate dehydrogenase (quinone), mitochondrial (Plasmodium falciparum (isolate 3D7)) (Q08210 whole entry, looked up): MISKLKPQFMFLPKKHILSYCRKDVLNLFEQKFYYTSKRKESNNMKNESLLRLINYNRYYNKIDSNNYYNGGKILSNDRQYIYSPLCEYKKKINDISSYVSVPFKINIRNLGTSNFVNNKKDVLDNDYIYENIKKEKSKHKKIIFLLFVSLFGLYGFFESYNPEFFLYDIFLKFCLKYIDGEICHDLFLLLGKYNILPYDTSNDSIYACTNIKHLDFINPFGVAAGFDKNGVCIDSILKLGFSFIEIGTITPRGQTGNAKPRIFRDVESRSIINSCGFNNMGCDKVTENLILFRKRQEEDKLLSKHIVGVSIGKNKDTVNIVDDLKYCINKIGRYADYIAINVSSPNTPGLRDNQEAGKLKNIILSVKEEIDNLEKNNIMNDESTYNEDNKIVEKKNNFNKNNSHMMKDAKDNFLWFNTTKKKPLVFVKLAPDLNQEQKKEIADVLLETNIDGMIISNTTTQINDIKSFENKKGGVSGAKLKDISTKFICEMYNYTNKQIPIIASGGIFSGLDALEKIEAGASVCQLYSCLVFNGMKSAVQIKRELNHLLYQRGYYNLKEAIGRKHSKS

[5] = P. aeruginosa biofilm formation inhibitors, primary screen, strain PAO1, LB-PBS medium, absorbance 600 nm (AID 1176); settings: P. aeruginosa PAO1 growth/biofilm, A600, 12 h; higher = more signal
[6] = S. cerevisiae RM11-1a growth modifiers, primary screen, strain RM11-1a, OD600, basal, 24 h (AID 1177); settings: OD600, 24 h, higher = more signal, called active from +8 up or from −8 down;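 further: cultures grown under basal conditions with no added stressor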
[7] = E. coli acrAB mutant growth effects, primary screen, E. coli filamentation inducers, strain DRC39, OD650, 24 h (AID 1178); settings: higher = more signal, called active from +8 up or from −8 down;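 further: growth measured as culture turbidity by optical density at 650 nm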
[8] = E. coli acrAB mutant growth effects, primary screen, E. coli filamentation inducers, strain DRC39, OD650, 48 h (AID 1179);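 further: screen aims at cell division blockers that make cells filament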; settings: E. coli DRC39 delta-acrAB growth, higher = more signal, called active from +8 up or from −8 down
[9] = RPMI8226 myeloma cell viability, profiling panel, resazurin fluorescence, basal, 24 h, PK04 Diversity Set (AID 1180); settings: higher = more signal;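 further: RPMI8826 multiple myeloma cell line at 5000 cells per well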
[10] = target: E3 ubiquitin-protein ligase XIAP (Homo sapiens) (UniProt P98170); assay: XIAP binders, primary screen, biophysical, small-molecule microarray, fluorescence 635 nm (AID 1181); settings: small-molecule microarray binding, higher = more signal;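 further: score merges 667 nm emission and signal to noise over triplicate slides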
Chain of E3 ubiquitin-protein ligase XIAP (Homo sapiens) (P98170 whole entry, looked up): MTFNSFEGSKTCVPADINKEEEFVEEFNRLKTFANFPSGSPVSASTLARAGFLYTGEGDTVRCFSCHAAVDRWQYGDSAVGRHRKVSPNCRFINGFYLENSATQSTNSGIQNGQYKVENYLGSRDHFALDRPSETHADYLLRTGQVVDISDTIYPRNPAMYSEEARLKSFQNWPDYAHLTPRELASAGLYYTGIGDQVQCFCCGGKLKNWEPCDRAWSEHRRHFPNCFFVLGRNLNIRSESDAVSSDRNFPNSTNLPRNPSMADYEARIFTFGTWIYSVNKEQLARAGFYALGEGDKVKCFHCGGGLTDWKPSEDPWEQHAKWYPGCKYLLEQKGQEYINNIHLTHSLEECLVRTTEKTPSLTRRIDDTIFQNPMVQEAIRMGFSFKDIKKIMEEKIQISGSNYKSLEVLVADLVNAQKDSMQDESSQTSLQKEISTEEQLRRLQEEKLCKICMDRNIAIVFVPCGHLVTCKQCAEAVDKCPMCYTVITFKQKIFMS

[11] = system: XIP peptide (Xip251-270) binding; assay: small-molecule binders of XIP peptide, primary screen, biochemical, small-molecule microarray, fluorescence 635/667 nm, 0.1 µg/mL protein (AID 1182); settings: fluorescent protein binding, 635 nm, higher = more signal, called active from +8 up or from −8 down
XIP peptide (Xip251-270) = assay: small-molecule binders of XIP peptide, primary screen, biochemical, small-molecule microarray, fluorescence 635/667 nm, 0.5 µg/mL protein (AID 1183); settings: small-molecule microarray binding, fluorescence 635 nm; higher = more signal
[12] = Plasmodium falciparum growth inhibition, primary screen, strain 3D7, DAPI fluorescence, 100 nL (AID 1184);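 further: parasites grown inside human red blood cells in medium with human serum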; settings: P. falciparum 3D7 growth, 3 d, higher = more signal
[13] = target: Homeobox protein Hox-A13 (Mus musculus) (UniProt Q62424); assay: inhibitors of HoxA13-DNA binding, primary screen, biochemical, fluorescence polarization, labeled oligonucleotide (AID 1185); settings: 15 min, higher = more signal, called active from +8 up or from −8 down
Chain of Homeobox protein Hox-A13 (Mus musculus) (Q62424 whole entry, looked up): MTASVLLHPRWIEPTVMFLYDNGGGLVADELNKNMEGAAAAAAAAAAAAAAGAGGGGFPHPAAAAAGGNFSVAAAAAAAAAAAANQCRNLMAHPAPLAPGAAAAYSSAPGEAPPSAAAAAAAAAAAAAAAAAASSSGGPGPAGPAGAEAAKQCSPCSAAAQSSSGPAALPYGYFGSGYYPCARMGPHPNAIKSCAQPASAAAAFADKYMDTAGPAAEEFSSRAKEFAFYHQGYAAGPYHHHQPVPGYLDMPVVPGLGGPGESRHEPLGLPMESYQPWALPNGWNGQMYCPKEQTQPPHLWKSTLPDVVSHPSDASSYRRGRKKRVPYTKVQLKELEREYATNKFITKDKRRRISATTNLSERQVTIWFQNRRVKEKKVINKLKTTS

[14] = inhibitors of hydroxyurea-induced Chk1 phosphorylation, primary screen, imaging, HeLa, phospho-Chk1 antibody, percent positive cells (AID 1186); settings: hydroxyurea-induced phospho-Chk1 immunofluorescence imaging, higher = more signal
[15] = inhibitors of hydroxyurea-induced Chk1 phosphorylation, primary screen, imaging, HeLa, phospho-Chk1 nuclear intensity (AID 1187); settings: hydroxyurea-induced phospho-Chk1 immunofluorescence imaging, higher = more signal

Compound	z-score [1]	z-score [2]	z-score [3]	composite z-score [4]	z-score [5]	z-score [6]	z-score [7]	z-score [8]	z-score [9]	composite z-score [10]	composite z-score [11]	composite z-score (XIP peptide (Xip251-270))	z-score [12]	z-score [13]	z-score [14]	z-score [15]
Oc1ccc2cc[n+](Cc3sc4ccccc4c3Cl)cc2c1	-1.23	-0.225 (inactive)	-1.42 (inactive)	-0.427 (inactive)	-0.0748 (inactive)	0.474 (inactive)	-0.257 (inactive)	-0.952 (inactive)	-0.624	-0.0095	0.558 (inactive)	0.904	-1.11	-4.76 (inactive)	-0.0224 (inactive)	-0.106 (inactive)
Cc1ccc(S[C@]2(C(=O)NC3CC3)CC(=O)N(Cc3ccccc3)[C@@H]2c2ccc(CO)cc2I)cc1	0.417	-3.23 (inactive)	-2.45 (inactive)	-1.47 (inactive)	0.751 (inactive)	-1.46 (inactive)	0.714 (inactive)	0.753 (inactive)	-1.71	-0.252	0.135 (inactive)	0.387	-0.0873	-2.79 (inactive)	0.327 (inactive)	0.794 (inactive)
COCCOC(=O)N1C(=O)[C@@]2(c3cc(C#CCC(C(=O)OC)C(=O)OC)ccc31)[C@H](c1ccccc1OCCO)N1[C@H](c3ccccc3)[C@H](c3ccccc3)OC(=O)[C@H]1[C@@H]2C(=O)NC[C@H](O)c1ccccc1	-0.326	1.67 (inactive)	-2.44 (inactive)	-0.398 (inactive)	2.23 (inactive)	2.84 (inactive)	0.675 (inactive)	0.382 (inactive)	-3.62	0.177	1.42 (inactive)	0.705	-2.31	-1.77 (inactive)	-0.0638 (inactive)	-0.19 (inactive)
CO[C@H]1O[C@H](CO)[C@@H](OC(=O)Nc2ccccc2)[C@H](OC(=O)Nc2ccccc2)[C@@H]1OC(=O)Nc1ccccc1	-0.72	0.56 (inactive)	-1.73 (inactive)	0.202 (inactive)	-0.826 (inactive)	1.22 (inactive)	0.576 (inactive)	0.667 (inactive)	-1.15	0.178	0.228 (inactive)	0.642	-1.43	-6.12 (inactive)	0.0303 (inactive)	0.502 (inactive)
C=C(C)[C@@H]1CC=C(C(O)C2C=CC3C(=O)N(c4ccccc4)C(=O)C3N2Nc2ccccc2)CC1 (stereo partly drawn)	-0.126	-1.81 (inactive)	0.272 (inactive)	-0.376 (inactive)	1.6 (inactive)	0.367 (inactive)	0.195 (inactive)	-0.0871 (inactive)	0.37	0.0997	0.0668 (inactive)	0.717	0.759	-2.62 (inactive)	-0.437 (inactive)	-0.626 (inactive)
C=CCOC(=O)[C@H]1[C@@H]2C(=O)O[C@@H](c3ccccc3)[C@@H](c3ccccc3)N2[C@@H](c2ccc(OCCOC(=O)[C@H]3C[C@H]4C(=O)N[C@@H](CCCCN(C)C)C(=O)N4[C@H]3c3ccc(O)cc3)cc2)[C@]12C(=O)Nc1ccc(I)cc12	0.0141	-0.526 (inactive)	-0.934 (inactive)	0.341 (inactive)	0.739 (inactive)	-0.0228 (inactive)	-0.624 (inactive)	-1.24 (inactive)	-0.973	-0.0819	0.768 (inactive)	0.791	-0.193	-4.89 (inactive)	0.622 (inactive)	-0.163 (inactive)
O=C1C2C=CC(C(O)CCc3ccccc3)N(Nc3ccccc3F)C2C(=O)N1c1ccccc1 (stereo not drawn)	0.0011	0.14 (inactive)	0.209 (inactive)	-0.442 (inactive)	0.0083 (inactive)	-0.253 (inactive)	-0.837 (inactive)	0.0277 (inactive)	0.799	0.272	0.605 (inactive)	0.524	-0.0934	-2.76 (inactive)	0.652 (inactive)	0.699 (inactive)
CCCc1cc2c(n1Cc1cc(F)cc(F)c1)C(C)C1CN(C(=O)c3ccccc3)C(C)(C(=O)OC)C21 (stereo not drawn)	-1.27	0.615 (inactive)	-1.65 (inactive)	0.249 (inactive)	0.992 (inactive)	0.223 (inactive)	-0.522 (inactive)	-0.152 (inactive)	-1	0.0702	0.264 (inactive)	-0.0681	-1.32	-2.41 (inactive)	0.789 (inactive)	0.0213 (inactive)
O=C1O[C@@H](c2ccccc2)[C@@H](c2ccccc2)N2[C@@H](c3ccccc3OCCO)[C@]3(C(=O)Nc4ccccc43)[C@@H](C(=O)Nc3nc4ccccc4s3)[C@H]12	-0.699	0.583 (inactive)	-2.95 (inactive)	0.905 (inactive)	1.36 (inactive)	1.11 (inactive)	-0.986 (inactive)	-1.25 (inactive)	-5.15	0.0975	1.13 (inactive)	0.797	-1.54	1.91 (inactive)	0.489 (inactive)	0.794 (inactive)
[N-]=[N+]=NCc1ccccc1[C@@H]1OC(c2ccc(OCCCO)cc2)=N[C@]1(Cc1ccccc1)C(=O)NCC(O)CO (stereo partly drawn)	0.597	-0.293 (inactive)	-0.869 (inactive)	-0.0408 (inactive)	1.35 (inactive)	-0.0888 (inactive)	-0.151 (inactive)	-0.465 (inactive)	-0.665	-0.0294	-0.275 (inactive)	-0.0063	-2.06	-2.01 (inactive)	-0.0268 (inactive)	0.117 (inactive)
O=C1OCCC/C=C\[C@H]2OC34C=CCN(Cc5ccccc5)C(=O)[C@H]3N(CCCO)C(=O)[C@@H]4C12 (stereo partly drawn)	-0.203	1.29 (inactive)	0.794 (inactive)	0.905 (inactive)	-1.16 (inactive)	1.29 (inactive)	0.625 (inactive)	0.59 (inactive)	1.35	-0.0876	0.0652 (inactive)	-0.616	-0.125	-4.98 (inactive)	-0.58 (inactive)	-0.324 (inactive)
COc1cc2c(cc1OC)CN(C(=O)[C@H]1[C@@H]3C(=O)O[C@@H](c4ccccc4)[C@@H](c4ccccc4)N3[C@@H](c3ccc(O)cc3)[C@]13C(=O)Nc1ccccc13)CC2	-0.102	0.744 (inactive)	-0.426 (inactive)	0.806 (inactive)	1.67 (inactive)	1.07 (inactive)	0.188 (inactive)	-0.144 (inactive)	0.0788	0.188	0.602 (inactive)	0.755	-0.044	-2.37 (inactive)	-0.169 (inactive)	-0.238 (inactive)
Cc1ccc(S[C@]2(C(=O)O)CC(=O)N(C(C)C)[C@@H]2c2ccc(CO)cc2I)cc1	0.975	-4.89 (inactive)	-1.66 (inactive)	-1.12 (inactive)	0.953 (inactive)	-2.76 (inactive)	0.818 (inactive)	1.42 (inactive)	-1.58	-0.122	0.534 (inactive)	0.837	0.14	-3.85 (inactive)	-0.366 (inactive)	0.0562 (inactive)
CCCC=C(CCC)[C@@H](NC(=O)c1cccs1)c1ccc(C(F)(F)F)cc1	0.74	0.872 (inactive)	0.116 (inactive)	-4.81 (inactive)	1.69 (inactive)	0.196 (inactive)	0.224 (inactive)	-0.262 (inactive)	0.455	0.309	0.0798 (inactive)	0.477	-1.65	-2.14 (inactive)	0.247 (inactive)	0.201 (inactive)
COC(=O)[C@@]1(Cc2ccc(F)cc2)[C@H]2c3cc(C(=O)N(C)C)n(Cc4cc(F)c(F)c(F)c4)c3C[C@H]2CN1C(=O)c1ccccc1	-2.13	1.56 (inactive)	-1.97 (inactive)	0.349 (inactive)	0.15 (inactive)	1.16 (inactive)	-0.194 (inactive)	0.38 (inactive)	-3.47	0.157	0.0639 (inactive)	0.626	-1.66	-3.48 (inactive)	0.0893 (inactive)	0.175 (inactive)
O=C(c1ccccc1)N1C(=O)[C@@]2(Cc3ccccc31)N=C(c1ccc(OCCCO)cc1)O[C@H]2c1ccccc1	-1.01	-0.123 (inactive)	-2.94 (inactive)	-0.138 (inactive)	0.702 (inactive)	0.655 (inactive)	-0.399 (inactive)	-0.239 (inactive)	-3.43	0.327	1.68 (inactive)	0.841	-2.09	-5.9 (inactive)	0.0794 (inactive)	0.255 (inactive)
COCCOC(=O)N1C(=O)[C@@]2(c3cc(C#CC4(O)CCCCCC4)ccc31)[C@H](c1ccccc1OCCO)N1[C@H](c3ccccc3)[C@H](c3ccccc3)OC(=O)[C@H]1[C@@H]2C(=O)N1CCN(c2ncccn2)CC1	-0.645	1.61 (inactive)	-0.349 (inactive)	0.122 (inactive)	2.03 (inactive)	2.39 (inactive)	0.0296 (inactive)	0.946 (inactive)	-0.874	0.0774	-0.0186 (inactive)	0.744	-2.23	-0.571 (inactive)	-0.353 (inactive)	-0.189 (inactive)
[N-]=[N+]=Nc1ccccc1[C@H]1OC(c2ccc(OCCCO)cc2)=N[C@@]1(CCS(=O)(=O)c1ccccc1)C(=O)NCC(O)CO (stereo partly drawn)	-0.14	-0.484 (inactive)	-0.0646 (inactive)	1.01 (inactive)	0.854 (inactive)	-0.129 (inactive)	-0.117 (inactive)	-0.878 (inactive)	-0.389	0.0727	-0.193 (inactive)	0.557	-1.81	-4.65 (inactive)	-0.0536 (inactive)	-0.22 (inactive)
